Screening results as filed in PubChem BioAssay.
Hits are enriched below; roughly 4.7% of the tested compounds scored in any of these assays.
PfHsp90 yeast 2: growth inhibition of PfHsp90-expressing yeast, primary screen, antimalarial PfHsp90 inhibitor project, S. cerevisiae, BacTiter-Glo luminescence, single point, set 2; BacTiter-Glo ATP, 48 h; yeast lacking PDR1 and PDR3 efflux regulators; inhibition, % at 9.4 µM; hit rate 0.32% among 310,000;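 active means every replicate shows inhibition above about 80%, whatever the replicate mean, limit read from the data; inconclusive means mean inhibition reaches the set limit but some replicate falls short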;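 further: 0% = DMSO neutral controls and 100% = 20 µM radicicol positive controls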
SKKanGAS inh: S. pyogenes SKKanGAS growth inhibitors in kanamycin, primary screen, streptokinase expression inhibitor project, SKKanGAS strain, BacTiter-Glo luminescence. hit rate 1.3% among 300,000. 6 h. AID 1662, 2009. inhibition, % at 7.5 µM;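 active means mean replicate score, as percent of positive control median, at least 50; inconclusive means mean below 50 but one replicate at or above 50; inactive means mean and every replicate below 50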;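 further: strain carries kanamycin resistance gene driven by streptokinase promoter and grows in 40 µg/ml kanamycin; loss of luminescence reflects streptokinase promoter inhibition or plain growth inhibition; 0% = median of DMSO wells and 100% = positive control at its reference dose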
tim23-1 inh: growth inhibitors of tim23-1 mutant yeast, primary screen, luminescence, uHTS; S. cerevisiae tim23-1 growth, BacTiter-Glo luminescence, 24 h; inhibition, % at 20 µM; hit rate 1.3% among 330,000;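 active means growth inhibition of the mutant yeast at or above 50%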;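 further: temperature-sensitive mutant grown at 25 °C; plate controls were DMSO-treated mutant yeast for no effect and medium wells lacking yeast for full effect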
TIM10 inh: growth inhibitors of isogenic TIM10 control yeast, primary screen, counter-screen for tim10-1 yeast inhibitor project, luminescence, uHTS | S. cerevisiae TIM10 strain growth, BacTiter-Glo luminescence, 24 h | hit rate 1.4% among 330,000 | inhibition, % at 10 µM;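 active means inhibition of 40% or more at the single tested concentration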;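 further: wild-type TIM10 isogenic control strain grown at permissive 25 °C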
EBI2 antag: EBI2 receptor antagonists, beta-arrestin recruitment, primary screen, cell-based, luminescence, 7a,25-OHC stimulation, uHTS. hit rate 0.81% among 360,000. 7a,25-OHC stimulated. AID 651636, 2012. inhibition, % at 5 µM. G-protein coupled receptor 183 (Homo sapiens), P32249; in the data active means inhibition above about 38%;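 further: enzyme fragment complementation signal reports receptor beta-arrestin coupling in cells; 0% = agonist plus DMSO wells and 100% = wells without agonist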
Target sequence (P32249 whole entry, looked up, the tested form may be a part): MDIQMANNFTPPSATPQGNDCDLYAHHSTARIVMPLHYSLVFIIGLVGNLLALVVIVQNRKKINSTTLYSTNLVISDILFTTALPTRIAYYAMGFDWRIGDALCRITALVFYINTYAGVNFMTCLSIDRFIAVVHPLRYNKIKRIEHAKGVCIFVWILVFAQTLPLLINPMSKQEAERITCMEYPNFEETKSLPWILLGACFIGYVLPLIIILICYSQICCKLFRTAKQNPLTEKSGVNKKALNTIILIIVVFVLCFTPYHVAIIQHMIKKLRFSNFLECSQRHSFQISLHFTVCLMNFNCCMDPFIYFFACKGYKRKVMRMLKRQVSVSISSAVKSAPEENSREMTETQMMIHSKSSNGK
tim10-1 inh: growth inhibitors of tim10-1 mutant yeast, primary screen, luminescence, uHTS. S. cerevisiae tim10-1 ts strain growth, BacTiter-Glo, 24 h. hit rate 2.2% among 330,000. inhibition, % at 20 µM. AID 463190, 2010;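 active means inhibition of at least 40%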;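 further: mutant grown at 25 °C; 0% = DMSO wells with yeast and 100% = wells holding no yeast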
EBI2 conf: EBI2 antagonist hit retest, beta-arrestin, confirmation, cell-based, single concentration, luminescence, 7a,25-OHC stimulation; 7a,25-OHC antagonism; inhibition, % at 5 µM; AID 651997, 2013; shares compounds with EBI2 antag; hit rate 29% among 2,400;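 active means inhibition of at least 50%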
EBI2 ag: EBI2 agonist activity of antagonist hits, confirmation, counter-screen for EBI2 antagonist project, cell-based, single concentration, agonist mode, luminescence. activation, % at 5 µM. shares compounds with EBI2 antag. AID 652000, 2013. 2,400 tested, under 10 active. EBI2-expressing cells, 60 min; 0% vehicle, 100% 7α,25-dihydroxycholesterol control;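 active means activation of at least 50%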
bGal cs: E. coli beta-galactosidase enzyme inhibition, confirmation, counter-screen for EBI2 antagonist project, biochemical, luminescence, single concentration; shares compounds with EBI2 antag; purified beta-galactosidase, luminescent Galacton Star, 15 min; inhibition, % at 5 µM; hit rate 1% among 2,400; AID 652176, 2013;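 active means replicate-average signal at least 3 plate SD below neutral wells, shown as high inhibition, flagging enzyme-inhibiting false positives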;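 further: 0% = DMSO wells with enzyme and 100% = wells lacking enzyme; higher means stronger loss of beta-gal luminescence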
* marks the source's active call; other numbers are inactive results; ? = inconclusive; nt = no result shown.

SMILES	PfHsp90 yeast 2	SKKanGAS inh	tim23-1 inh	TIM10 inh	EBI2 antag	tim10-1 inh	EBI2 conf	EBI2 ag	bGal cs
COCCNC(=O)C(OC(=O)CC1Sc2ccccc2NC1=O)c1ccccc1 (stereo not drawn)	34	0	8	9	2	-1	nt	nt	nt
COc1ccc(OCCNC(=O)c2ccc3nc(C)c(N(C)Cc4ccc(NC(C)=O)cc4)n3c2)cc1	nt	nt	nt	nt	55*	nt	16	-2	-9
COc1ccc(CNCc2cc(Cl)ccc2O)cc1	7	nt	9	-3	-12	24	nt	nt	nt
CCOc1ccc2nc(COC(=O)c3ccncc3)c(C(=O)c3ccccc3)[n+]([O-])c2c1	nt	4	-1	19	45*	4	16	-2	-7
Cc1cc(NC(=O)c2sc(Nc3ccc(F)cc3)nc2N)no1	4	4	6	27	13	-21	nt	nt	nt
COc1ccc2nc3n(c(=O)c2c1)-c1cc2ccccc2cc1C(=O)NC3Cc1ccccc1 (stereo not drawn)	nt	nt	nt	nt	41*	nt	33	-2	-7
O=C1CCCC2=C1C1(CCCCC1)N=C(Nc1nc3ccccc3o1)N2	nt	24	28	24	47*	34	40	-2	-21
Nc1sc(-c2ccccc2)cc1C(=O)NCCN1CCOCC1	nt	nt	nt	nt	-3	nt	nt	nt	nt
CN(C)N=Nc1ccc(-c2cn(Cc3ccccc3)cn2)cc1	-10	0	7	5	45*	16	39	1	0
CC(C)Nc1nc(Cl)nc(N(C#N)CN2C(=O)c3ccccc3C2=O)n1	17	-20	23	24	56*	22	53*	0	6
Cc1cc(C)c(S(=O)(=O)N2CCN(C(=O)CCn3nc(C)c(C)c3C)CC2)c(C)c1	14	-12	20	6	47*	20	40	0	-3
O=C1C=C(c2ccc(F)nc2)C[C@@H](c2ccc3c(c2)OCO3)C1	9	nt	-23	-2	7	-11	nt	nt	nt
COc1ccccc1N1CCN(C(=O)c2cc(-c3ccc4c(c3)OCO4)on2)CC1	3	-3	19	3	67*	12	46	1	3
N=c1oc2ccc(Br)cc2cc1C(=O)NCc1ccccc1	-1	8	26	19	0	36	nt	nt	nt
Cc1nn(Cc2ccc(C(=O)N/N=C/c3ccncc3)o2)c(C)c1Cl	14	2	-8	-3	-6	-12	nt	nt	nt
Cc1ncc(CO)c(/C=N/NC(=S)Nc2cccc(Cl)c2)c1O	-30	-8	1	30	-13	34	nt	nt	nt
COc1cccc(S(=O)(=O)Nc2ccc3c(c2)C(=O)N(C)C[C@H](OC)[C@H](C)CN[C@@H](C)CO3)c1	nt	nt	nt	nt	3	nt	nt	nt	nt
FC(F)(F)c1ccc(Oc2ccc3cc(Br)ccc3c2)nc1	18	-14	-2	7	84*	10	48	1	7
CC(C)c1ccc(NC(=O)c2ccc(-c3ccnn3C)c3ccoc23)cc1	nt	nt	nt	nt	20	nt	nt	nt	nt
CC(=O)n1c2ccccc2c2ccccc21	-24	-2	13	21	-18	25	nt	nt	nt
